From PubChem
IL1B cytotox = cytotoxicity in IL-1B stimulated HUVEC, primary screen, cytotoxicity control for IL-1B NFkB translocation project, imaging, Hoechst nuclear count, IL-1B stimulus; HUVEC cell count loss; cell count reduction, % at 2 µM; 0.41% of 94,000 active; AID 845, 2007;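 active = cell count reduction more than 3 SD above the screen-wide mean, cut at about 70% in these data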;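 note: normalized per plate to untreated control cells as the no-loss baseline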
PTK2B oligo ant = antagonists of Pyk2 self-association, primary screen, Q293 cells, FERM NanoBiT luminescence, HTS. z-score (the deposit names both 25 µM and 10 µM). AID 1347419, 2020. 0.83% of 99,000 active. stronger effect = lower value;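 active = Z-score of -3 or lower, scaled per plate to the spread of control and sample wells; inactive = z-score above -3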;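 note: negative z-score means lost luminescence so less FERM oligomerization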
IL1B NFkB inh = inhibitors of IL-1B driven NFkB p65 nuclear import, primary screen, imaging, HUVEC, IL-1B stimulus, high-content imaging; 0.43% of 94,000 active; HUVEC IL-1B NFkB p65 nuclear translocation imaging; AID 796, 2007; inhibition, % at 2 µM;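 active = inhibition above about 30% together with a positive call from visual inspection of the well image, limit read from the data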;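 note: nuclear over cytoplasmic p65 intensity ratio measured by imaging; 0% = IL-1B stimulated DMSO wells and 100% = unstimulated DMSO wells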
JNK3 blocker = JNK3 kinase activity inhibitors, primary screen, biochemical, human, purified enzyme; Mitogen-activated protein kinase 10 (Homo sapiens), P53779; HTS; inhibition, % at 8 µM; 0.61% of 60,000 active; AID 746, 2007; in the data active = inhibition above about 17%;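 note: 0% = DMSO and 100% = reference inhibitor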
IL1B NFkB pot = enhancers of NFkB p65 translocation in HUVEC – imaging, IL-1B stimulus, high-content imaging, primary screen; HUVEC IL-1B NFkB p65 nuclear translocation imaging; activation, % at 2 µM; 0.3% of 94,000 active; AID 819, 2007;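 active = activation above 40%, about the mean plus 3 SD, also judged a hit on visual image review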;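 note: percent activation is computed from the nuclear over cytoplasmic p65 intensity ratio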
FAK inh = FAK kinase inhibitors, primary screen, biochemical; biochemical FAK kinase activity assay; inhibition, %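 (tested at 7 µM)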; Focal adhesion kinase 1 (Homo sapiens), Q05397; 0.84% of 97,000 active; in the data active = inhibition above about 19%;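 note: 0% = DMSO and 100% = reference compound high control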
Target sequence (Q05397 whole entry, looked up): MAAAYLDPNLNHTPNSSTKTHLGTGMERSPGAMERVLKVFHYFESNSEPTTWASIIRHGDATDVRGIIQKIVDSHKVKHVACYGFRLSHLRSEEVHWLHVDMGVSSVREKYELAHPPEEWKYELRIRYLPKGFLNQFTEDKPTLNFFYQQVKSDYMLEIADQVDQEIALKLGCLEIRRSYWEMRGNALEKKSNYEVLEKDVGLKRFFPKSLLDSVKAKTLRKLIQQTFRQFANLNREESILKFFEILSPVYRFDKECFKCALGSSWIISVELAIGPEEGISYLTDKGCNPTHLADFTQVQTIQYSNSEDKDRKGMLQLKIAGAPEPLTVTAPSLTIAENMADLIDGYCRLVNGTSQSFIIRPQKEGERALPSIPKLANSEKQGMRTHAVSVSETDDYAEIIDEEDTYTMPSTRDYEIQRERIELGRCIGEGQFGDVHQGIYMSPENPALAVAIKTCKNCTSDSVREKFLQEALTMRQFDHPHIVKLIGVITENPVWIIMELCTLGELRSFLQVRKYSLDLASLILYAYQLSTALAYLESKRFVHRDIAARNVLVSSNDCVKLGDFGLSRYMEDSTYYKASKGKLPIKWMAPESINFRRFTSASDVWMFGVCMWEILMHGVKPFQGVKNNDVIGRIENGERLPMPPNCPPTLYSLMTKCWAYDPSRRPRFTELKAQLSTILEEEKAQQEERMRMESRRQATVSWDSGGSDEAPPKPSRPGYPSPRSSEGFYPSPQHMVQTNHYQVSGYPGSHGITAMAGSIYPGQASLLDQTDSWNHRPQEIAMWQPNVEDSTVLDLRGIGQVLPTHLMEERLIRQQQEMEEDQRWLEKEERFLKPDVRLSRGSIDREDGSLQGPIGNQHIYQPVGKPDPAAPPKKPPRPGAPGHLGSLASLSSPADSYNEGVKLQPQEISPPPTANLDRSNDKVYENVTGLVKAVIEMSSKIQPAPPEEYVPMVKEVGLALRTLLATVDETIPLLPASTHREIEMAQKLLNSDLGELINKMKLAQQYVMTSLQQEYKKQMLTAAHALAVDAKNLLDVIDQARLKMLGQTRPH
An asterisk follows results filed as active; ? = inconclusive; / = no result given. An excerpt weighted towards active compounds, which were near 2.4% of everything screened.

SMILES	IL1B cytotox	PTK2B oligo ant	IL1B NFkB inh	JNK3 blocker	IL1B NFkB pot	FAK inh
Cc1cccn2cc(-c3ccccc3)nc12	-6.9	1.23	5.4	7.9	-5.4	-1.1
CCNc1nc(CC)nc2c1oc1ccccc12	-25.8	-0.26	-22.5	/	22.5	5.5
CC(C)CC(c1nnnn1Cc1ccccc1)N1CCC(C(N)=O)CC1 (centres undefined)	-2.0	1.35	-58.0	/	58.0*	-1.0
COc1cccc(Nc2nc(=O)[nH]nc2C)c1	83.0*	-0.26	17.6	-3.6	-17.6	3.5
c1ccc2c(c1)oc1c(Nc3ccc4c(c3)OCCO4)ncnc12	21.7	-2.68	-5.8	/	5.8	16.6
CCc1cc2c(=O)c(-c3ccc4c(c3)OCCO4)coc2cc1OC(=O)c1ccco1	-16.2	-3.53*	-8.0	6.7	8.0	3.5
COC(=O)c1cc2sccc2n1CC(=O)Nc1cccc(SC)c1	/	-3.56*	/	6.1	/	/
CC1CCCCC12NC(=O)N(CC(=O)NC(=O)NCc1ccco1)C2=O (centres undefined)	-0.6	0.55	-13.5	/	13.5	-0.1
CCOC(=O)/C=C/S(=O)(=O)c1ccc(NC(C)=O)cc1	-8.4	-0.56	32.7*	-1.1	-32.7	-0.1
COc1ccc2cc3cc(C(=O)NCCN4CCN(c5ccccc5F)CC4)oc3nc2c1	-11.4	-3.13*	-44.9	-2.7	44.9*	-4.2
COc1cc(CC(=O)Nc2nccs2)cc(OC)c1OC	/	-0.2	/	23.2*	/	/
CC(CN1CCOCC1)(NS(=O)(=O)c1ccccc1)c1ccccc1 (centres undefined)	-11.1	0.55	-14.1	4.0	14.1	-4.8
CCCCSc1nc(N)c(C#N)c(-c2cccs2)c1C#N	-16.2	-3.84*	-4.5	-1.4	4.5	8.1
Cc1ccc(C(=O)Nc2cccc(C(=O)O)c2)cc1S(=O)(=O)N1CCCCC1	/	-0.54	/	5.2	/	/
O=C1CCCc2nn(-c3ccccc3)c(-c3ccncc3)c21	-21.5	-0.11	0.5	30.1*	-0.5	-1.6
C=CCn1c(NC(=O)c2ccccc2)c(C#N)c2nc3ccccc3nc21	/	/	/	-0.3	/	/
O=P(O)(O)COc1ccccc1P(=O)(c1ccccc1)c1ccccc1	7.6	0.1	8.0	-3.3	-8.0	7.1
Cc1cccc(NS(=O)(=O)c2ccc(C)c(C(=O)OCC(=O)Nc3cc(C)on3)c2)c1	30.8	-3.83*	-7.8	/	7.8	1.5
Cc1cc(C)nc(SCc2nnc(SCC(=O)Nc3nc(-c4ccccc4)cs3)n2C)n1	-49.7	0.66	-28.8	/	28.8	0.8
COc1ccc(NC(=O)c2c(OC)cccc2OC)c(OC)c1	-30.7	-4.38*	5.6	-8.7	-5.6	1.6
Cc1noc(NS(=O)(=O)c2ccc(NC(=O)CSc3nc4ccccc4s3)cc2)c1C	74.4*	0.74	-31.8	-1.6	31.8	-3.7
CCc1ccc(NC(=O)Cn2nc(C(F)(F)F)c3c2CCC3)cc1	-2.4	0.07	-9.3	/	9.3	3.7
N#CC1=C2Nc3ccccc3N2C(=O)NC1(c1ccccc1)C(F)(F)F (centres undefined)	-8.7	-3.07*	1.8	/	-1.8	-0.9
Cc1ccc2[nH]c3c(c2c1)CCc1cn[nH]c1-3	2.9	-0.29	-4.6	43.5*	4.6	14.9
COc1ccc(-n2c(C)cc(C(=O)Cn3c(NCCO)nc4ccccc43)c2C)cc1	4.0	0.67	-41.0	-1.1	41.0*	8.6
SMILES	IL1B cytotox	PTK2B oligo ant	IL1B NFkB inh	JNK3 blocker	IL1B NFkB pot	FAK inh
Cc1noc(C)c1S(=O)(=O)NCCN1CCN(c2ccccc2)CC1	10.5	-0.91	31.2*	/	-31.2	-1.2
CCN(CC)S(=O)(=O)c1cccc(-c2nnc(SCC(=O)c3ccc(Cl)s3)n2C)c1	1.1	-0.1	-5.6	-7.3	5.6	4.7
O=C(CN1CCc2ccccc2C1)c1cccs1	16.8	1.07	-7.9	2.5	7.9	3.7
CNc1nc(SCc2ccc(C)cc2)nc2c1CCCC2	-10.3	-0.66	41.8*	/	-41.8	-1.1
COc1ccc(C2NC(C(=O)O)CS2)cc1COCC(F)(F)F (centres undefined)	-6.8	/	-53.3	1.8	?	2.1
CCOC(=O)c1[nH]c(C)c(C(=O)NC2CCCCC2)c1C	-1.9	/	-39.2	3.4	39.2	0.5
COc1cc2cc(Br)cc(Br)c2nc1C	12.6	-1.03	-3.8	/	3.8	-0.5
O=C1NC(c2ccccc2)(C(F)(F)F)C(=O)N1Cc1cccnc1 (centres undefined)	-30.9	-2.03	4.9	-6.6	-4.9	1.7
COc1ccc(OC)c(S(=O)(=O)N2CCC(C(=O)NCCc3ccccc3)CC2)c1	2.3	1.12	3.3	/	-3.3	4.9
O=C(Cn1nc(-c2ccc(N3CCOCC3)c([N+](=O)[O-])c2)c2ccccc2c1=O)N1CCCCC1	4.6	0.37	2.0	/	-2.0	2.2
CCN(CC)S(=O)(=O)c1cc(F)ccc1OC	77.2*	0.11	6.5	/	-6.5	-2.4
COC(=O)[C@H]1CCCN1C(=O)Nc1cccc(Oc2c(F)c(F)c(F)c(F)c2F)c1	/	1.85	-25.2	7.6	/	5.2
CN(C)CC/C=C1/c2ccccc2Sc2c(O)cc(Cl)cc21	-56.4	-0.73	-17.6	/	17.6	40.2*
CCOC(=O)c1c(C)c(C(=O)NC2CCCCC2)c(C)n1CC	7.1	0.57	/	-6.8	154.5*	1.4
COc1cc(NC(=O)Cn2nc(C(F)(F)F)c3c2CCCC3)cc(OC)c1OC	70.6*	-0.16	-15.9	/	15.9	-0.5
Cc1oc2cc3c(C(=O)OCCN(C)C)c(C)oc3cc2c1C(=O)OCCN(C)C	/	/	/	-6.7	/	/
COc1cc(Cl)cc2c1Sc1ccccc1/C2=C/CCN(C)C	9.6	0.41	6.0	/	-6.0	0.6
N#Cc1c(NC(=S)NC(=O)Cc2cccs2)sc2c1CCCCC2	/	-0.91	/	/	/	1.3
CN(C(=O)c1ccc(C(=O)N(C)C2CCCCC2)cc1)C1CCCCC1	17.7	/	5.5	/	-5.5	0.6
CCCC(c1nnnn1CC1CCCO1)N1CCN(c2nc3ccccc3s2)CC1 (centres undefined)	-18.1	-2.41	-12.4	/	12.4	1.5
CC(C)(C)c1ccc(S(=O)(=O)N2CC(=O)Nc3ccccc32)cc1	-7.5	1.16	0.1	/	-0.1	1.2
Nc1nc2ccc(S(=O)(=O)c3ccc4nc(N)sc4c3)cc2s1	-21.1	-2.73	-3.9	4.4	3.9	-2.3
CCc1cc(=O)oc2c(C)c(OCC(=O)N3CCCc4ccccc43)ccc12	-6.6	-4.58*	-4.8	/	4.8	1.8
S=c1[nH]nc(-c2ccccc2Cl)n1CC1CCCO1 (centres undefined)	70.3*	0.36	-23.4	-4.8	23.4	-0.6
COC(=O)c1cc(OC)c(OC)cc1NC(=S)N1CCCCC1	-18.6	0.74	-11.8	/	11.8	-0.8
COc1ccccc1NC(=O)N(Cc1ccc2c(c1)OCO2)Cc1nc2ccccc2c(=O)[nH]1	-35.9	-4*	-4.0	1.3	4.0	-2.1
